From PubChem BioAssay (EPA / NIEHS) come the findings set out here.

Assay [1] can be described thus: ATG_TAL_CIS: Attagene CIS-FACTORIAL HepG2 Assay for human TAL Basal Promoter (AID 2282966).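 Also: background control endpoint measuring basal TAL promoter reporter mRNA not a specific factor.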 As to conditions: HepG2 Attagene cis-factorial TAL promoter reporter; actives raise or lower the signal. In outline: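 After 24 hours of chemical exposure, transfected HepG2 cells yielded RNA that was converted to 6-FAM-labelled, HpaI-digested reporter fragments for capillary electrophoresis. Values derive from bidirectional fitting against DMSO controls.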

Assay [2] can be described thus: ATG_TGFb_CIS: Attagene CIS-FACTORIAL HepG2 Assay for human Transforming Growth Factor (TGF) (AID 2282967). As to conditions: HepG2 Attagene CIS TGFb reporter, mRNA transcription; actives raise or lower the signal. The procedure, abridged:
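Readout: fluorescently labeled reporter cDNA fragments resolved by capillary electrophoresis after RT-PCR. Transfected HepG2 cells dosed for 24 h; endogenous TF activity at TGFB1-linked cis element; gain or loss fitted relative to DMSO.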

Assay [3] concerns the target Nuclear receptor subfamily 1 group I member 3 (Homo sapiens) (UniProt Q14994). Description: ATG_CAR_TRANS: Attagene TRANS-FACTORIAL HepG2 Assay for human Constitutive Androstane Receptor (CAR) (AID 2282969; active = hit-call score of the fitted dose curve at least 0.9, where 1 is the maximum;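 also: activators raise reporter mRNA above DMSO so AC50 marks induction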). As to conditions: HepG2 Attagene TRANS-FACTORIAL CAR reporter. The procedure, abridged:
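Transiently transfected HepG2, multiplex TRANS reporters (CAR-Gal4 chimera driving GAL4-UAS reporter). 24 h dosing. Readout: reporter transcript by RT-PCR + capillary electrophoresis, fluorescence intensity; positive direction vs DMSO.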

Assay [4] has as its target Steroid hormone receptor ERR1 (Homo sapiens) (UniProt P11474). Kind of assay: ATG_ERRa_TRANS: Attagene TRANS-FACTORIAL HepG2 Assay for human Estrogen-Related Receptor alpha (ERRa) (AID 2282971; active = hit-call score of the fitted dose curve at least 0.9, where 1 is the maximum). The settings on record: HepG2 Attagene TRANS reporter, ERRa transactivation. In outline:
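Reporter transcript induction was quantified by RT-PCR and capillary electrophoresis of FAM-labelled, HpaI-cut products after 24 h treatment of HepG2 cells carrying transiently transfected GAL4-UAS reporter units and an exogenous ERRa-Gal4 fusion; activity scored as increase over DMSO.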

The target of assay [5] is X-box-binding protein 1 (Homo sapiens) (UniProt P17861). Description: ATG_Xbp1_CIS: Attagene CIS-FACTORIAL HepG2 Assay for human X-box Binding Protein 1 (XBP1) (AID 2282972). The settings on record: HepG2 XBP1 cis-element reporter, Attagene multiplex; actives raise or lower the signal. In outline:
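Multiplexed cis-reporter readout in transfected HepG2 liver cells. Exposure lasted 24 hours. Activity in either direction was fitted against DMSO as negative control and baseline.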

Assay [6] in a line: ATG_M_19_TRANS: Attagene TRANS-FACTORIAL HepG2 Assay for M19 Transcription Factor (Internal Marker) (AID 2282974; active = hit-call score of the fitted dose curve at least 0.9, where 1 is the maximum). As to conditions: HepG2 Attagene TRANS-FACTORIAL M19 internal marker reporter. In outline: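 After transfection of HepG2 with GAL4-UAS-driven reporter constructs, cells are dosed for 24 h. Total RNA is reverse-transcribed, reporter sequences PCR-amplified and labelled, then HpaI-digested and sized by capillary electrophoresis.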

The nature of assay [7]: ATG_VDRE_CIS: Attagene CIS-FACTORIAL HepG2 Assay for human Vitamin D Receptor Element (VDRE) (AID 2282968). As to conditions: HepG2 VDRE cis-reporter transcription, actives raise or lower the signal. The procedure, abridged:
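Transient MRTU transfection of HepG2, 24 h compound exposure. Readout: reporter transcripts via RT-PCR and capillary electrophoresis, fluorescence. Bidirectional fit vs DMSO.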

The target in assay [8] is Estrogen receptor (Homo sapiens) (UniProt P03372). Description: ATG_ERa_TRANS: Attagene TRANS-FACTORIAL HepG2 Assay for human Estrogen Receptor alpha (ERa) (AID 2282970; active = hit-call score of the fitted dose curve at least 0.9, where 1 is the maximum). The settings on record: HepG2 Attagene TRANS ERa GAL4 reporter, mRNA. The procedure, abridged:
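Liver-derived HepG2 cells expressing chimeric nuclear receptor-Gal4 proteins from transient transfection were exposed for 24 hours. Gain of reporter mRNA signal versus DMSO, read by capillary electrophoresis of FAM-labelled PCR products, was recorded.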

Assay [9] concerns the target Androgen receptor (Homo sapiens) (UniProt P10275). Description: ATG_AR_TRANS: Attagene TRANS-FACTORIAL HepG2 Assay for human Androgen Receptor (AR) (AID 2282973; active = hit-call score of the fitted dose curve at least 0.9, where 1 is the maximum). The settings on record: HepG2 Attagene TRANS-FACTORIAL AR reporter transcription. The procedure, abridged:
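Steps: transfect HepG2 with multiple GAL4-UAS reporter transcription units (TRANS format, exogenous NR-Gal4 protein); dose 24 h; isolate RNA, reverse-transcribe, PCR-amplify, FAM-label, HpaI-digest; resolve by capillary electrophoresis. Positive direction vs DMSO.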

In general, AC50 refers to the concentration giving half of the maximal activity seen.

Molecules are shown by their SMILES. Results filed as inconclusive are left out. Active and inactive are the calls of the source. The calls were made as follows, unless noted: active = hit-call score of the fitted dose curve at least 0.9, where 1 is the maximum; inactive = score below 0.9.

Sequence of Androgen receptor (Homo sapiens) (P10275 whole entry, looked up, the tested form may be a part): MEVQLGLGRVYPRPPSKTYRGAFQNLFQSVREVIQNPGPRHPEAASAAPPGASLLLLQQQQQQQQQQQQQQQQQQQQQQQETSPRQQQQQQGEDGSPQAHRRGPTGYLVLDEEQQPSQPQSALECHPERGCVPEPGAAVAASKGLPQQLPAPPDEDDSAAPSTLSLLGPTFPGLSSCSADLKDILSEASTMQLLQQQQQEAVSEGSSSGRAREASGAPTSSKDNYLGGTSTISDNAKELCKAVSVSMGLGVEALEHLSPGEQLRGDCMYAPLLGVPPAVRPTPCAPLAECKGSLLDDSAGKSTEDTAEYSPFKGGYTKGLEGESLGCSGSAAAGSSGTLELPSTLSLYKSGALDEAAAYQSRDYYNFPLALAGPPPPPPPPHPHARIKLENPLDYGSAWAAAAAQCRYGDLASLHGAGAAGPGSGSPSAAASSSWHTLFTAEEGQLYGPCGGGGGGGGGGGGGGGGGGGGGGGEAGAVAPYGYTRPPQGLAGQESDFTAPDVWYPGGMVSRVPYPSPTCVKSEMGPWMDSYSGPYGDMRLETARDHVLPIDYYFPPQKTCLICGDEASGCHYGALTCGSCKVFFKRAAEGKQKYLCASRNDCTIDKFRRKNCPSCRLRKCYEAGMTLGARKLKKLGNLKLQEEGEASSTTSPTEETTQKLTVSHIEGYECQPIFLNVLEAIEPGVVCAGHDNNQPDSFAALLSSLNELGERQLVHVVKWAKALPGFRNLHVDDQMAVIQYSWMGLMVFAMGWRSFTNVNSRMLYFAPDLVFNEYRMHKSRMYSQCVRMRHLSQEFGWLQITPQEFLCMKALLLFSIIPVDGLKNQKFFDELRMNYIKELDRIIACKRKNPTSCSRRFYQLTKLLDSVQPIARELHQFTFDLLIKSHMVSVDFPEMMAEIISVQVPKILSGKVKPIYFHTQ
Sequence of Estrogen receptor (Homo sapiens) (P03372 whole entry, looked up, the tested form may be a part): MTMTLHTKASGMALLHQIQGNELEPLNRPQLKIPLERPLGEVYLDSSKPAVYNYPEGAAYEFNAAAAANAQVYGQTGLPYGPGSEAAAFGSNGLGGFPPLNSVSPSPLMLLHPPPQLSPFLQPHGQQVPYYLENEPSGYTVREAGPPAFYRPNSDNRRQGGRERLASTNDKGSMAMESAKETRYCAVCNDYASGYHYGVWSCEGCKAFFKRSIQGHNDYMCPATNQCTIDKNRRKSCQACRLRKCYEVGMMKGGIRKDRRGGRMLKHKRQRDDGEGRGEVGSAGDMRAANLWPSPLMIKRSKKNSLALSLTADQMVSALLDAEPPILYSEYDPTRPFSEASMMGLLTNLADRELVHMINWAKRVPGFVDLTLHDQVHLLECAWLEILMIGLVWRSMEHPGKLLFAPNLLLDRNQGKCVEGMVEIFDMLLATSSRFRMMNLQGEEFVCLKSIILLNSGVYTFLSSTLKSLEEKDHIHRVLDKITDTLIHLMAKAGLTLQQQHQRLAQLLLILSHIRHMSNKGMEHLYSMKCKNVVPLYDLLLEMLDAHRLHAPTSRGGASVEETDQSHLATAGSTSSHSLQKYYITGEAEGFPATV
Sequence of Steroid hormone receptor ERR1 (Homo sapiens) (P11474 whole entry, looked up, the tested form may be a part): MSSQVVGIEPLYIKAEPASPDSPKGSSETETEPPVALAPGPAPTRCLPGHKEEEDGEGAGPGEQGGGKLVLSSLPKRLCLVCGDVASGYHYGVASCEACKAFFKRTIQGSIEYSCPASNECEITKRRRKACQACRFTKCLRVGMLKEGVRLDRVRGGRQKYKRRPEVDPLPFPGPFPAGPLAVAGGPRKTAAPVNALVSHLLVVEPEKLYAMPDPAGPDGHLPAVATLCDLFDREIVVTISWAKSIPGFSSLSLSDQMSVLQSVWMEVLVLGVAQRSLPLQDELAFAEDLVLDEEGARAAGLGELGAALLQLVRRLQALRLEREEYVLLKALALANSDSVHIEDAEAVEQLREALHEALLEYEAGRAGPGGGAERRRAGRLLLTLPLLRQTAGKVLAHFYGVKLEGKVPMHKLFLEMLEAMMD
Sequence of Nuclear receptor subfamily 1 group I member 3 (Homo sapiens) (Q14994 whole entry, looked up, the tested form may be a part): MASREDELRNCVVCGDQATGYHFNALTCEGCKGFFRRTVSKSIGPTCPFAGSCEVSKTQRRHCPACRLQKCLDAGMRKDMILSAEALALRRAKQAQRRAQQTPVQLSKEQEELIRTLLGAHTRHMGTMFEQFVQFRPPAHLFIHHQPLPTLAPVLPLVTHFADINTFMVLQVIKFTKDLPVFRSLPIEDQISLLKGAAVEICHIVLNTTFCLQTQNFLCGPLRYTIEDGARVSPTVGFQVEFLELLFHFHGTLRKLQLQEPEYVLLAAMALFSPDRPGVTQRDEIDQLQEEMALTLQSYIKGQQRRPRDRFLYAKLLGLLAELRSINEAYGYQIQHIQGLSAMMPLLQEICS
Sequence of X-box-binding protein 1 (Homo sapiens) (P17861 whole entry, looked up): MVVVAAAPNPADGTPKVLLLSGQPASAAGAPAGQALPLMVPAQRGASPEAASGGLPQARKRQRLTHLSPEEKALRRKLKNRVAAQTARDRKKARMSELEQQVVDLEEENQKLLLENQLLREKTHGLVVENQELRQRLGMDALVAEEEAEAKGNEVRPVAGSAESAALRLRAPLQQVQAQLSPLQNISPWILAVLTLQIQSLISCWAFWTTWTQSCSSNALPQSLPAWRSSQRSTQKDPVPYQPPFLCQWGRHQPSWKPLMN

In the case of `CCOP(=S)(OCC)Oc1ccc2c(C)c(Cl)c(=O)oc2c1`, the call in assay [1], in assay [2], in assay [3], in [4], in assay [5] and in assay [6] was inactive.
With `CNC(=O)Oc1cccc2c1OC(C)(C)O2`, the result in [1], in [2] and in [8] was inactive. Moreover, the AC50 is 50 µM (active) in [7] and 33.2 µM (active) in assay [5].
Regarding `CCCCOC(=O)[C@@H](C)Oc1ccc(Oc2ccc(C#N)cc2F)cc1`, the outcome in assay [1], in assay [2], in [3], in [8], in assay [4] and in assay [5] was inactive. The molecule was classed as inactive in [6].
For the molecule `CCCSP(=O)(OCC)Oc1ccc(Br)cc1Cl` (stereo not given), the result in assay [1], in [2] and in [3] was inactive. Besides, in [5], the AC50 is 1.31 µM (active).
For `CSC1=N[C@@](C)(c2ccccc2)C(=O)N1Nc1ccccc1`, the result in [1], in assay [2] and in assay [5] was inactive. In assay [7], the AC50 is 24.3 µM (active).
`COc1cc(OC)nc(Sc2cccc(Cl)c2C(=O)O)n1`: the call in [1], in assay [2], in assay [3], in [4] and in assay [5] was inactive.
As for `CN1COCN(Cc2cnc(Cl)s2)C1=N[N+](=O)[O-]`, the outcome in assay [1], in assay [2], in [7] and in assay [5] was inactive.
On to `CCC(=O)Nc1ccc(Cl)c(Cl)c1`, for which the call in [1], in assay [2], in assay [7], in assay [3], in assay [5] and in [9] was inactive. The result in [6] was inactive.
As for `CC(C)=CC1C(C(=O)OCN2C(=O)C3=C(CCCC3)C2=O)C1(C)C` (stereo not given), the molecule was classed as inactive in assay [1], in assay [2], in [9] and in [6]. The AC50 in assay [7] was 31.7 µM (active); in assay [5] it was 50 µM (active).
In the case of `N#CSCSC#N`, the outcome in [1], in assay [2], in assay [3], in [4], in assay [5] and in [9] was inactive. Besides, the result in assay [6] was inactive.
For the molecule `Nc1c(Cl)cc([N+](=O)[O-])cc1Cl`, the outcome in assay [1], in [3], in assay [4] and in assay [6] was inactive. Moreover, the values for the AC50 in assay [2], in assay [8] and in assay [5] were 70.8 µM (active), 50 µM (active) and 50 µM (active), respectively.
On to `S=C1NCCN1`, for which the result in assay [1], in assay [2], in assay [7] and in assay [5] was inactive.
As for `CCc1cnc(C2=NC(C)(C(C)C)C(=O)N2)c(C(=O)O)c1` (stereo not given), the molecule was called inactive in assay [1], in assay [2], in [7], in assay [3] and in assay [5].
`CCOP(=S)(OCC)OC(Cl)C(Cl)(Cl)Cl` (stereo not given): the result in assay [1], in assay [2], in assay [3] and in [5] was inactive. For the same molecule, in assay [7], the AC50 is 50 µM (active).
Regarding `Cc1cc(C2CC2)nc(Nc2ccccc2)n1`, the molecule was called inactive in [1], in assay [3] and in assay [8]. The AC50 was 50 µM (active) in assay [2] and 31.6 µM (active) in [5].
Take `COc1ccc(C(=CC(=O)N2CCOCC2)c2ccc(Cl)cc2)cc1OC`: the call in assay [1], in [2], in assay [4], in [5], in [9] and in assay [6] was inactive. The AC50 in assay [7] was 11.4 µM (active).
In the case of `O=c1ccc(=O)[nH][nH]1`, the molecule was classed as inactive in assay [1], in [2], in assay [7], in assay [4], in assay [5] and in assay [9]. The molecule was classed as inactive in [6].
Turning to `CN(C)C(=O)Nc1cccc(C(F)(F)F)c1`, the call in [1], in assay [2], in assay [7], in assay [5] and in [6] was inactive.
